# Data reported in PubChem BioAssay (NCI).
# Compounds without any hit were thinned out: in the full panel of roughly 83,000, 20% have a hit.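 A percent growth of 40 corresponds to 60% growth inhibition; 0 means no net growth; -100 means all cells died. Active threshold: below 10.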 Values without a mark were called inactive. The source made the active and inactive calls.
# Experiments:
# Experiment in all cases: NCI-60 one-dose screen, 48 h (100 = growth as untreated, 0 = no growth, -100 = all killed)
# Conditions in all cases: 10 µM unless noted
# HCT-15 colon = system: HCT-15 colon
# HT29 colon = system: HT29 colon
# SNB-75 CNS = system: SNB-75 CNS
# SNB-19 CNS = system: SNB-19 CNS
# U251 CNS = system: U251 CNS
# PC-3 prostate = system: PC-3 prostate
# SK-MEL-5 melanoma = system: SK-MEL-5 melanoma
# UACC-62 melanoma = system: UACC-62 melanoma
# LOX IMVI melanoma = system: LOX IMVI melanoma
# SK-MEL-28 melanoma = system: SK-MEL-28 melanoma
# SK-MEL-2 melanoma = system: SK-MEL-2 melanoma
# SN12C renal = system: SN12C renal
# UO-31 renal = system: UO-31 renal
# TK-10 renal = system: TK-10 renal
# ACHN renal = system: ACHN renal
# A498 renal = system: A498 renal
# CCRF-CEM leukemia = system: CCRF-CEM leukemia
# MOLT-4 leukemia = system: MOLT-4 leukemia
# CAKI-1 renal = system: CAKI-1 renal
# EKVX NSCLC = system: EKVX NSCLC
SMILES,growth (HCT-15 colon),growth (HT29 colon),growth (SNB-75 CNS),growth (SNB-19 CNS) [%],growth (U251 CNS),growth (PC-3 prostate) [%],growth (SK-MEL-5 melanoma),growth (UACC-62 melanoma),growth (LOX IMVI melanoma),growth (SK-MEL-28 melanoma),growth (SK-MEL-2 melanoma),growth (SN12C renal) [%],growth (UO-31 renal),growth (TK-10 renal),growth (ACHN renal),growth (A498 renal),growth (CCRF-CEM leukemia),growth (MOLT-4 leukemia),growth (CAKI-1 renal),growth (EKVX NSCLC) [%]
Cc1cc(C=O)c(C)c2c1[nH]c1ccccc12,99.8%,93.2%,78.7%,94.6,94.1%,92.5,112%,57.3%,81.5%,110%,75.6%,95.8,74.3%,78%,88.4%,-84.1% (active),83.5%,86.1%,,
C/C(=N\Nc1cc(C)c2ccccc2n1)c1ccccn1,21%,-90.8% (active),31.5%,19.9,-86.5% (active),15.9,-72.1% (active),-52% (active),-78.5% (active),-93.7% (active),,18.2,-86% (active),-12.9% (active),-47.1% (active),19.2%,,-18.7% (active),-15.1% (active),
CC(C)=CCC/C(C)=C/CC/C(C)=C/CC/C(C)=C/CSC[C@H](NC(=O)CCCCCN1CCN(C)CC1)C(=O)NC1CCCCC1,24%,-39% (active),81.5%,85.6,55.2%,64.4,97.9%,87.6%,68.5%,5.53% (active),97.6%,97.7,67.3%,111%,83.4%,92.9%,17.4%,45.2%,,
O=C1c2ccccc2C(=Cc2ccccc2)c2ccccc21,7.88% (active),0.453% (active),-40.9% (active),24.8,6.21% (active),31.8,13.7%,23.9%,4.62% (active),18.3%,,22.3,28%,-7.83% (active),28.1%,-17.4% (active),11.7%,17.3%,,11.3
COc1cc2[nH]c(C(=O)c3cc(OC)c(OC)c(OC)c3)c(N)c2cc1C#CC1CC1,23.1%,5.53% (active),-4.88% (active),45.1,45%,16.7,18.4%,34.4%,36.1%,35.2%,34.7%,61,38.2%,92.2%,24.8%,-13.4% (active),24.9%,44.5%,,
Cc1cc(Nc2ccc(F)cc2)nc(N2CCN(c3ccnc4cc(Cl)ccc34)CC2)n1,9.8% (active),1.42% (active),14.6%,43.9,26.4%,11.1,14.1%,21.5%,13.1%,16.7%,4.35% (active),30.2,3.92% (active),8.31% (active),2.61% (active),-1.6% (active),15.5%,6.8% (active),,
NC(=O)[C@@H]1CC2CCC1C2 (stereo partly specified),98.2%,117%,85.1%,111,96.3%,91,109%,110%,106%,109%,119%,114,99.7%,120%,102%,87.9%,37.4%,102%,,
Cc1ccc(Nc2c(C(N)=O)cnc3ccc(S(=O)(=O)Nc4cc(C)on4)cc23)cc1,108%,98.3%,81%,94.7,95.6%,86.5,99%,91.8%,95.8%,101%,109%,97.9,78.2%,118%,89.2%,88.8%,100%,101%,,
Cc1ccc(-c2nc3ccc(Cl)cc3c(=O)n2N2C(=O)CSC2c2ccccc2Cl)cc1 (stereo unspecified),86.9%,83.7%,36.1%,75.2,22.3%,70.6,94%,77.3%,89.1%,98.6%,96.2%,69,67.2%,,26.4%,84.8%,74.8%,82.7%,60.3%,60
Nc1nc(N)c2nc3c(nc2n1)CCCCCCCCCC3,33.6%,35.6%,79.2%,50.8,34.9%,39.2,35%,43.9%,30.8%,90.4%,77.5%,43.2,48.7%,80.3%,39.4%,93.6%,3.44% (active),45.3%,,
Oc1cc(/C=C/c2nc(N3CCOCC3)c3cc(Cl)c(Cl)cc3n2)cc(O)c1O,98.9%,120%,91.5%,102,102%,101,90%,98.8%,106%,109%,102%,,,95.8%,99.9%,92.5%,109%,85.3%,,
COc1ccc(C(=O)c2cc(OC)c(OC)c(OC)c2)cc1/C=C/C(=O)c1cc(OC)c(OC)c(OC)c1,64.7%,82.7%,65.4%,92.7,86.4%,86.5,86.6%,70.6%,79%,91.3%,116%,96.2,66.2%,140%,89.3%,96.2%,60.5%,88.3%,,
C#Cc1cc2c(N)c(C(=O)c3cc(OC)c(OC)c(OC)c3)[nH]c2cc1OC,32.2%,6.27% (active),-8.14% (active),43.7,34%,16.3,19.9%,34.7%,46.1%,40.3%,15.6%,67.9,,58.6%,35.7%,-19.1% (active),,32%,,
CC(C)=CCC/C(C)=C/CC/C(C)=C/CSC[C@H](NC(=O)CCCCCN1CCN(C)CC1)C(=O)NC1CCCCCC1,0.0874% (active),-48.3% (active),73.8%,81,33.2%,51.9,79.9%,3.45% (active),25.3%,-56% (active),88.2%,87.4,56%,94.2%,66%,77.3%,19.9%,38.4%,,
C/C(=N\Nc1cc(C)c2cc(C)ccc2n1)c1ccccn1,-16.5% (active),-99.3% (active),5.85% (active),20.6,-100% (active),15.2,-98.9% (active),-54.4% (active),-86.4% (active),-93.3% (active),,14.8,-91% (active),-22.2% (active),-100% (active),20.9%,-22% (active),-17.2% (active),-16.3% (active),
OCCNc1nc(Nc2ccc(Cl)c(Cl)c2)nc2ccccc12,26.2%,9.9% (active),61.1%,55.5,34.2%,18.8,34%,57.1%,34.1%,73.6%,64.1%,37.2,47.6%,50%,59.7%,,15.7%,6.93% (active),,
CCCC(=O)N1CCCCC1CC (stereo unspecified),99.4%,106%,92%,112,91.8%,92.5,117%,111%,105%,112%,109%,105,108%,113%,97.1%,90.8%,95.3%,113%,,
